Experimental findings from PubChem BioAssay (EPA / NIEHS) are described below.

Holding throughout (conditions): mRNA level, 48 h; actives raise or lower the signal
Read-out in assay [1]: ABC Transporter (ABCC2), ABCC2 (gene 1244)
Nature of the assay: LTEA_HepaRG_ABCC2: Life Technologies and Expression Analysis (LTEA) Assay for ABC Transporter (ABCC2) using HepaRG (AID 2283464). In short, it runs like this:
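Endpoint is ABCC2 transcript level from qRT-PCR, normalized to three housekeeping genes and fitted bidirectionally relative to DMSO. Human HepaRG cells received test chemical for 48 h at up to 100 uM (8 points, half-log steps, 0.5% DMSO), duplicate wells.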

Read-out in assay [2]: Broad substrate specificity ATP-binding cassette transporter ABCG2 (Homo sapiens) (UniProt Q9UNQ0)
Description: LTEA_HepaRG_ABCG2: Life Technologies and Expression Analysis (LTEA) Assay for ABC Transporter (ABCG2) using HepaRG (AID 2283465). In short, it runs like this: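 HepaRG, 48 h exposure, 8-pt half-log series from 100 uM, 0.5% DMSO vehicle, duplicates. Readout: ABCG2 transcript by qRT-PCR (Fluidigm array), housekeeping-normalized; bidirectional curve fit relative to DMSO baseline.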

Read-out in assay [3]: ATP-citrate lyase (ACLY), ACLY (gene 47)
Nature of the assay: LTEA_HepaRG_ACLY: Life Technologies and Expression Analysis (LTEA) Assay for ATP-citrate lyase (ACLY) using HepaRG (AID 2283466). In short, it runs like this: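 qRT-PCR readout of ACLY transcript after 48 h chemical treatment of HepaRG cells; expression normalized to three housekeeping genes. Eight-point half-log series, highest 100 uM, 0.5% DMSO vehicle. Gain or loss fitted against DMSO baseline.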

Read-out in assay [4]: Peroxisomal acyl-coenzyme A oxidase 1 (ACOX1) gene, ACOX1 (gene 51)
Description: LTEA_HepaRG_ACOX1: Life Technologies and Expression Analysis (LTEA) Assay for Peroxisomal acyl-coenzyme A oxidase 1 (ACOX1) gene using HepaRG (AID 2283467). The method in brief:
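HepaRG, 48 h chemical exposure, 8-pt half-log series from 100 uM top, 0.5% DMSO vehicle, duplicates. Readout: ACOX1 mRNA by Fluidigm qRT-PCR, housekeeping-normalized; bidirectional fit vs DMSO baseline.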

Read-out in assay [5]: Alkaline Phosphatase, Placental (ALPP) gene, ALPP (gene 250)
Nature of the assay: LTEA_HepaRG_ALPP: Life Technologies and Expression Analysis (LTEA) Assay for Alkaline Phosphatase, Placental (ALPP) gene using HepaRG (AID 2283468). The method in brief:
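ALPP transcript level, measured by qRT-PCR and normalized to three housekeeping genes (ACTB, GAPDH, POLR2A), after 48 h dosing of differentiated HepaRG in serum-free induction medium. Top concentration 100 uM with half-log dilutions (8 points, 0.5% DMSO, duplicates); bidirectional fitting relative to DMSO.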

Read-out in assay [6]: Bcl-2 (BAD) gene, BAD (gene 572)
Description: LTEA_HepaRG_BAD: Life Technologies and Expression Analysis (LTEA) Assay for Bcl-2 (BAD) gene using HepaRG (AID 2283469). In short, it runs like this:
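HepaRG, 48 h exposure, 8-pt half-log curve from 100 uM in 0.5% DMSO, duplicates. Readout: TaqMan qRT-PCR for BAD mRNA, housekeeping-normalised (ACTB/GAPDH/POLR2A); gain or loss fitted against DMSO baseline.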

Read-out in assay [7]: Bcl-2 (BAX) gene, BAX (gene 581)
Description: LTEA_HepaRG_BAX: Life Technologies and Expression Analysis (LTEA) Assay for Bcl-2 (BAX) gene using HepaRG (AID 2283470). The method in brief: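 qRT-PCR read-out of BAX mRNA, normalized to three housekeeping genes, after 48 h chemical exposure of human HepaRG cells in serum-free induction medium; eight-point half-log series, top 100 uM, 0.5% DMSO vehicle; bidirectional fit versus DMSO.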

Read-out in assay [8]: adenosine kinase (ADK) gene, ADK (gene 132)
Description: LTEA_HepaRG_ADK: Life Technologies and Expression Analysis (LTEA) Assay for adenosine kinase (ADK) gene using HepaRG (AID 2283471). The method in brief: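 Following 48 h exposure of HepaRG cells in 0.5% DMSO (top concentration 100 uM, duplicate wells), ADK mRNA induction or suppression was measured by qRT-PCR, normalised to ACTB/GAPDH/POLR2A, and fitted bidirectionally relative to vehicle.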

Read-out in assay [9]: Alpha-fetoprotein (AFP) gene, AFP (gene 174)
Nature of the assay: LTEA_HepaRG_AFP: Life Technologies and Expression Analysis (LTEA) Assay for Alpha-fetoprotein (AFP) gene using HepaRG (AID 2283472). In short, it runs like this:
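qRT-PCR (Fluidigm TaqMan) readout of AFP transcript, normalized to three housekeeping genes, fitted bidirectionally against 0.5% DMSO baseline. HepaRG cells received chemicals for 48 h in serum-free induction medium, top concentration 100 uM, half-log steps.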

Read-out in assay [10]: BCL2L11 (gene 10018)
Nature of the assay: LTEA_HepaRG_BCL2L11: Life Technologies and Expression Analysis (LTEA) Assay for Bcl-2 (BCL2L11) gene using HepaRG (AID 2283473). In short, it runs like this:
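BCL2L11 transcript levels are measured by Fluidigm qRT-PCR, normalized to three housekeeping genes. HepaRG cultures were plated 48 h, then treated 48 h with test chemical (top 100 uM, half-log, 0.5% DMSO vehicle); curves were fitted bidirectionally against DMSO.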

Read-out in assay [11]: Apolipoprotein A-V (APOA5) gene, APOA5 (gene 116519)
Nature of the assay: LTEA_HepaRG_APOA5: Life Technologies and Expression Analysis (LTEA) Assay for Apolipoprotein A-V (APOA5) gene using HepaRG (AID 2283474). In short, it runs like this:
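APOA5 transcript levels were quantified by qRT-PCR, normalized to three housekeeping genes, after 48 h chemical treatment of HepaRG cells (8 points, 100 uM maximum, half-log steps, 0.5% DMSO). Curves fitted in both directions against vehicle.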

Read-out in assay [12]: Bcl-2 (BID) gene, BID (gene 637)
Nature of the assay: LTEA_HepaRG_BID: Life Technologies and Expression Analysis (LTEA) Assay for Bcl-2 (BID) gene using HepaRG (AID 2283476). The method in brief: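 HepaRG, 48 h exposure, 8-pt half-log series, top 100 uM, 0.5% DMSO vehicle, duplicates. Readout: BID mRNA by TaqMan qRT-PCR; housekeeping-normalized; bidirectional curve fit vs DMSO baseline.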

Read-out in assay [13]: Caspase-3 (Homo sapiens) (UniProt P42574)
Nature of the assay: LTEA_HepaRG_CASP3: Life Technologies and Expression Analysis (LTEA) Assay for cysteine-aspartic acid protease (CASP3) using HepaRG (AID 2283477). In short, it runs like this: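 Expression of CASP3 was quantified by TaqMan qRT-PCR against three housekeeping genes (ACTB, GAPDH, POLR2A), bidirectionally versus 0.5% DMSO. HepaRG cultures received compounds in duplicate, top 100 uM with half-log steps, for 48 h in serum-free induction medium.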

Read-out in assay [14]: Cytochrome P450 (CYP1A2), CYP1A2 (gene 1544)
Nature of the assay: LTEA_HepaRG_CYP1A2: Life Technologies and Expression Analysis (LTEA) Assay for Cytochrome P450 (CYP1A2) using HepaRG (AID 2283479). In short, it runs like this: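 CYP1A2 transcript measured by TaqMan qRT-PCR against three housekeeping genes after 48-hour chemical exposure of HepaRG cells. Eight-point half-log series topping at 100 uM in 0.5% DMSO, duplicates; gain or loss fitted relative to vehicle.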

Read-out in assay [15]: cysteine-aspartic acid protease (CASP8), CASP8 (gene 841)
Description: LTEA_HepaRG_CASP8: Life Technologies and Expression Analysis (LTEA) Assay for cysteine-aspartic acid protease (CASP8) using HepaRG (AID 2283480). In short, it runs like this:
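qRT-PCR readout of CASP8 mRNA, normalized to three housekeeping genes, after 48 h chemical exposure of HepaRG cells; 8-point half-log series, top 100 uM, 0.5% DMSO vehicle. Bidirectional curve fitting against DMSO baseline.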

Read-out in assay [16]: Cytochrome P450 (CYP2B6), CYP2B6 (gene 1555)
Nature of the assay: LTEA_HepaRG_CYP2B6: Life Technologies and Expression Analysis (LTEA) Assay for Cytochrome P450 (CYP2B6) using HepaRG (AID 2283481). In short, it runs like this:
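CYP2B6 transcript level quantified by qRT-PCR against three housekeeping genes, fitted bidirectionally relative to DMSO. HepaRG cultures received chemicals for 48 h, 8-point half-log series from 100 uM in 0.5% DMSO, duplicate wells, serum-free induction medium.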

Read-out in assay [17]: Cytochrome P450 2C19 (Homo sapiens) (UniProt P33261)
Description: LTEA_HepaRG_CYP2C19: Life Technologies and Expression Analysis (LTEA) Assay for CYP2C19 using HepaRG (AID 2283482). In short, it runs like this: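 CYP2C19 transcript levels by qRT-PCR, normalized to three housekeeping genes, in HepaRG cells after 48 h chemical exposure. Eight-point half-log series topping at 100 uM, 0.5% DMSO vehicle. Increases and decreases both fitted against DMSO.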

Read-out in assay [18]: CYP2C8 (gene 1558)
Nature of the assay: LTEA_HepaRG_CYP2C8: Life Technologies and Expression Analysis (LTEA) Assay for CYP2C8 using HepaRG (AID 2283483). The method in brief: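 HepaRG (human liver line), 48 h chemical exposure, 8-pt half-log series from 100 uM, 0.5% DMSO vehicle. Readout: CYP2C8 transcript by qRT-PCR, housekeeping-normalized. Bidirectional fit vs DMSO baseline.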

Read-out in assay [19]: Apoptosis regulator Bcl-2 (Homo sapiens) (UniProt P10415)
Nature of the assay: LTEA_HepaRG_BCL2: Life Technologies and Expression Analysis (LTEA) Assay for Bcl-2 gene using HepaRG (AID 2283475). In short, it runs like this: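 qRT-PCR read-out (Fluidigm TaqMan) of BCL2 transcript, normalised to three housekeeping genes, after 48 h chemical exposure of HepaRG cells; 8-point half-log series, top 100 uM, 0.5% DMSO vehicle. Gain or loss of signal fitted relative to DMSO baseline.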

Calls of active or inactive are those of the source. How the source made its calls: active means hit-call score of the fitted dose curve at least 0.9, where 1 is the maximum; inactive means score below 0.9.

Chain of Cytochrome P450 2C19 (Homo sapiens) (P33261 whole entry, looked up): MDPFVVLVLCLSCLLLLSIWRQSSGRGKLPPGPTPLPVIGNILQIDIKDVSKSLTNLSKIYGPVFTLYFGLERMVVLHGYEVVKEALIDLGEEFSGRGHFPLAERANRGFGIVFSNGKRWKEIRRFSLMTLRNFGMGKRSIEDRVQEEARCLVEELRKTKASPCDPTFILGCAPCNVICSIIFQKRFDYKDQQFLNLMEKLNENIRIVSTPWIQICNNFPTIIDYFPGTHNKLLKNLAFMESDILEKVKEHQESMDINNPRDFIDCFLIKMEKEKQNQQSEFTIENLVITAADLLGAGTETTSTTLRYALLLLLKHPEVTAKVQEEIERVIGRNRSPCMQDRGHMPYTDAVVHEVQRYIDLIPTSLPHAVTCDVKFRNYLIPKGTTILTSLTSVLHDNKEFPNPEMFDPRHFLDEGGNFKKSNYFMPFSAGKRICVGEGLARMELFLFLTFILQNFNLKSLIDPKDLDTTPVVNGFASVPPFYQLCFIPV
Chain of Broad substrate specificity ATP-binding cassette transporter ABCG2 (Homo sapiens) (Q9UNQ0 whole entry, looked up): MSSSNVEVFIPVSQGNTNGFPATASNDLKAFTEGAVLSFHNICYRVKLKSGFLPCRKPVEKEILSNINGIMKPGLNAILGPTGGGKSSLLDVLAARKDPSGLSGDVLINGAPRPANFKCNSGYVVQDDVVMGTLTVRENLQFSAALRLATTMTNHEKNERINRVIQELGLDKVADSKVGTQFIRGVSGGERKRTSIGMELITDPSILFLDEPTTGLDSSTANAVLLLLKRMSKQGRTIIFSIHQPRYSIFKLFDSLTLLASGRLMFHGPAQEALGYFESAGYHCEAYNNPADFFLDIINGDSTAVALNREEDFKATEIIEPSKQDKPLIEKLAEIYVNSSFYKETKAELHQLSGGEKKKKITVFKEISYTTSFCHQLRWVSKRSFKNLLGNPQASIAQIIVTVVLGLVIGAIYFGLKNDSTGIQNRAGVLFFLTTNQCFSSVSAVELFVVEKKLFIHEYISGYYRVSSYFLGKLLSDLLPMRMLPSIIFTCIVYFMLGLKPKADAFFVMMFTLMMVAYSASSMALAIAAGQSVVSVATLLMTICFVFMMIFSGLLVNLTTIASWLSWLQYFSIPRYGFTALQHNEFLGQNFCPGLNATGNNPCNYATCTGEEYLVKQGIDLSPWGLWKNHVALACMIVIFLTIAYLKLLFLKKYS
Chain of Caspase-3 (Homo sapiens) (P42574 whole entry, looked up): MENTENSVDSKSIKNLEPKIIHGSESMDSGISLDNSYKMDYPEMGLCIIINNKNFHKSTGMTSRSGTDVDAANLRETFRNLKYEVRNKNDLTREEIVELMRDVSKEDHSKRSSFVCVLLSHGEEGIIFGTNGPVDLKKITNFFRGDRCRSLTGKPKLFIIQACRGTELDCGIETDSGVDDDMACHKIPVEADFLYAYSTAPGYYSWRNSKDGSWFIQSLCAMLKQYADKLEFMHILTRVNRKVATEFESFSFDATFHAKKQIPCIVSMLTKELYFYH
Chain of Apoptosis regulator Bcl-2 (Homo sapiens) (P10415 whole entry, looked up): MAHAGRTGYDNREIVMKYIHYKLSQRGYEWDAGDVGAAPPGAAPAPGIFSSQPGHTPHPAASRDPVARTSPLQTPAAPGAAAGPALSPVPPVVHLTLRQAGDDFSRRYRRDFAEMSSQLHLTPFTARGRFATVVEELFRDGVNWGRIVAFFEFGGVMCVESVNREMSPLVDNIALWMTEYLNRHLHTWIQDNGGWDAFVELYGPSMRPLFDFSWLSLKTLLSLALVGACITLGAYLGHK

Take `c1ccc(NNc2ccccc2)cc1`: the compound was called inactive in [1], in assay [2], in assay [3], in assay [4], in assay [5] and in assay [6]. Besides, the compound was called inactive in [7], in [8], in assay [9], in assay [10], in assay [11] and in assay [12]. The compound was called inactive in assay [13], in assay [15], in assay [17] and in [18]. Besides, the figures for the half-maximal activity concentration (AC50) in assay [14] and in [16] were 32.7 µM (active) and 5.26 µM (active), respectively.
On to `CCCSC(=O)N(CCC)CCC`, for which the outcome in assay [1], in [2], in assay [3], in assay [4], in [5] and in assay [6] was inactive. The result in assay [7], in assay [8], in assay [9], in assay [10], in assay [11] and in assay [12] was inactive. The compound was called inactive in assay [13], in assay [14], in assay [15], in assay [17] and in assay [18].
With `CN(C)[C@@H]1C(=O)C(C(N)=O)=C(O)[C@@]2(O)C(=O)C3=C(O)c4c(O)cccc4[C@@](C)(O)[C@H]3C[C@@H]12`, the compound was classed as inactive in assay [1], in assay [2], in assay [3], in assay [4], in assay [5] and in assay [6]. Besides, the call in [7], in assay [8], in assay [9], in assay [10], in assay [11] and in assay [12] was inactive. Besides, the outcome in assay [13], in assay [15], in assay [16], in assay [17] and in assay [18] was inactive.
For the compound `Cc1cccc(N)c1N`, the compound was classed as inactive in assay [1], in assay [2], in [3], in assay [5], in assay [7] and in assay [8]. Besides, the result in assay [19], in assay [12], in assay [13], in [15], in assay [16] and in assay [17] was inactive. Further, the AC50 in [4] was 50 µM (active); in assay [9] it was 81.5 µM (active); in [10], 9.92 µM (active); in assay [11], 37.6 µM (active); in assay [14] it was 8.42 µM (active); in assay [18] it was 50 µM (active).
